# SW480 rerep: inducers of DNA re-replication in SW480 colon cancer cells | Potency, µM (titrated, usually from 46.1 µM), without a hit: at the highest dose re-replication activation, actives largely listed as activators | SW480 DNA re-replication, Hoechst DNA content imaging, 48 h | 340,000 tested, 1.8% active | AID 624297; further: % of control where 0% means no effect; nearly all actives have a fitted effect of over 55% in size
#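 Readout is total intensity of Hoechst-stained nuclei, excited at 405 nm and collected at 500-530 nm. Compound treatment lasted 48 hr at 37 C in 5% CO2 before staining.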
# MCF10A rerep: inducers of DNA re-replication in MCF 10A breast cells; MCF 10A DNA re-replication, Hoechst nuclear intensity, 48 h; AID 624296; 350,000 tested, 2.9% active; Potency, µM (highest dose often 46.1 µM), for the others: at the highest dose activity, positive = re-replication, most hits filed as activators; further: % of control where 0% means no effect; nearly all actives have a fitted effect of over 50% in size
# KB-3-1 tox: kills parental KB-3-1 adenocarcinoma cells. KB-3-1 viability, CellTiter-Glo ATP luminescence, 72 h. Potency, µM (doses to about 46.1 µM), usual class: cytotoxic. 400,000 tested, 1.4% active. AID 1347075; further: on the % scale 0 is the no-effect control and ±100 the full control effect; nearly all actives have a fitted effect of over 60% in size
#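 Cytotoxicity measured as CellTiter-Glo luminescence after 72 h at 37 C. Compound titrations were pinned onto drug-naive KB-3-1 parental adenocarcinoma cells grown in DMEM with 10% FBS, and normalized data fitted to concentration-response curves.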
# HT1080 IDH1KD tx: kills HT-1080 cells with IDH1 knockdown; HT-1080 IDH1 knockdown viability, ATP luminescence, 48 h; Potency, µM (titrated, usually from 46.1 µM), inactives show top-dose activity, negative = toxicity, most hits filed as cytotoxic; 360,000 tested, 2% active; AID 686971;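 further: 0% = DMSO wells and -100% = cell-free medium wells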
#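 % activity derives from luminescence (CellTiter-Glo), normalised to DMSO and no-cell wells. HT-1080-IDH1KD cells, 750/well, had 48 h compound exposure at 37 °C.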
# HT1080-NT tox: kills 2HG-producing HT-1080-NT fibrosarcoma cells. Potency, µM (titrated, usually from 46.1 µM), for the others: at the highest dose activity, negative = less viability, hits mostly cytotoxic. 360,000 tested, 1.6% active. HT-1080-NT fibrosarcoma viability, CellTiter-Glo ATP luminescence, 48 h;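 further: NT is the 2HG producing partner of a matched IDH1 knockdown line; 0% = DMSO-treated cells and -100% = media-only wells without cells; nearly all actives have a fitted effect of over 55% in size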
#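 HT-1080-NT; 750 cells/well; 5% FBS RPMI; 48 h compound, 37 degrees C; CellTiter-Glo luminescence; curve fitting and curve-class assignment.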
# KB-V1 MDR tox: KB-V1 MDR subline cytotoxicity; KB-V1 MDR cells viability, CellTiter-Glo, 72 h; AID 1347076; 400,000 tested, 3.4% active; Potency, µM (titrated, usually from 46.1 µM), usual class: cytotoxic; further: on the % scale 0 is the no-effect control and ±100 the full control effect; nearly all actives have a fitted effect of over 60% in size
#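 Luminescent ATP read-out (CellTiter-Glo, 10 min) measures survival of drug-selected KB-V1 MDR cells after 72 h, 37 degrees C compound exposure. Medium: phenol-red-free DMEM, 10% FBS. Values from fitted concentration-response curves.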
# * = called active by the depositor; i = inactive; ? = inconclusive; · = no result shown; [ ] = remark or other dose. Shown are actives, neighbours in structure and some others; about 7.9% of the full set was active somewhere. The call rests on the fitted dose curve; in most records, active means well fitted curve in the direction sought with a large enough effect; inconclusive means small, poorly fitted or top-dose-only effect, or another doubt; inactive means no such curve, though single readings can be large; an effect the other way counts as inactive or inconclusive. Potency means the concentration at half of the fitted maximal effect.
SMILES,SW480 rerep,MCF10A rerep,KB-3-1 tox,HT1080 IDH1KD tx,HT1080-NT tox,KB-V1 MDR tox
Cc1cccc(-c2noc(-c3ccc(N4CCCC4)c([N+](=O)[O-])c3)n2)c1,·,·,i,·,·,i
Cc1ccccc1/C=N/Nc1nc2ccccc2[nH]1,1%,?,i,-14%,-20%,i
COc1ccc(CCn2c(NN)nc3c2c(=O)[nH]c(=O)n3C)cc1,15µM*,?,13µM*,?,8.2µM*,?
COc1ccc(N2CCN(C(=O)c3ccc(F)cc3)CC2)c([N+](=O)[O-])c1,-99%,-27%,i,8%,4%,?
CCOc1ccc(N(C(=O)c2snc(C(N)=O)c2N)C(CC)C(=O)NC2CCCC2)cc1 (configuration not stated),23µM*,0%,i,2%,-1%,i
CCOC(=O)Nc1ccc2c3c(cccc13)-c1ccccc1-2,6.5µM*,?,?,?,?,?
O=C1CCCc2cc3c(ccc4ccccc43)cc21,2%,18µM*,i,-2%,1%,i
CC1CC(C)CN(C(C)C(=O)Nc2cc(S(=O)(=O)N3CCCCC3)ccc2Cl)C1 (configuration not stated),-5%,-15%,i,-2%,-5%,i
COc1cc2nc(N3CCCCC3)nc(NC3CCN(C)CC3)c2cc1OC,·,·,·,11µM*,20µM*,·
CCN(CC(=O)Nc1ccc2c(c1)OCCO2)CC(=O)Nc1ccc2c(c1)OCO2,1%,-9%,i,3%,-1%,i
Cc1ccc(N2CCN(S(=O)(=O)c3ccc4c(c3)CC(=O)N4)CC2)cc1,·,·,i,·,·,i
COc1ccc(O)c(C(=O)c2coc(=N)c(C(=O)Nc3ccc(SC(F)F)cc3)c2)c1,0%,29%,i,-14%,-10%,23µM*
COc1cccc(N2CCN(C(=O)CN3CCSc4ccccc43)CC2)c1,·,·,i,·,·,?
Cc1ccc(NC(=O)CSC2=Nc3ccccc3C3CC=NN23)c(C)c1 (configuration not stated),-5%,8%,i,-3%,9%,13µM*
COc1cc(S(=O)(=O)N2CCC(O)(c3cccc(C(F)(F)F)c3)CC2)ccc1-n1cnnn1,?,7.3µM*,i,?,?,?
COc1cccc(CNC(=O)COc2cc(=O)n(C)c3ccccc23)c1,·,·,?,·,·,i
O=C(NC12CC3CC(CC(C3)C1)C2)c1ccc([N+](=O)[O-])o1,?,8.2µM*,5.2µM*,?,?,i
Cc1nn(CCCC(=O)Nc2cc(Oc3ccccc3)cc([N+](=O)[O-])c2)c(C)c1[N+](=O)[O-],3%,?,?,-9%,-2%,8.2µM*
Cc1c(C(=O)Nc2nccs2)sc2nc(-c3cccs3)cc(C(F)(F)F)c12,?,?,9.2µM*,?,?,?
Cn1c(NCc2ccccc2F)nc2cc(-c3ccsc3)sc2c1=O,·,·,?,-26%,?,?
CCN1CCN(c2ccc(S(=O)(=O)N3CCCCC3)cc2NC(=O)c2ccc(C)c(C)c2)CC1,1%,0%,i,-21%,-28%,i
CCN(CC)S(=O)(=O)c1cccc(C(=O)N/N=C/c2ccc(O)c(O)c2O)c1,-9%,3%,i,?,?,i
CC(=O)Nc1ccc2ccccc2c1,-13%,18%,i,14%,-1%,i
O=C(Oc1ccccc1/C=C\C(=O)c1cc2ccccc2o1)c1cccc(F)c1,?,18µM*,i,-29%,?,?
Nc1cccc(-c2cn3cc(C(F)(F)F)cc(Cl)c3n2)c1,0%,19%,i,-4%,-25%,?
SMILES,SW480 rerep,MCF10A rerep,KB-3-1 tox,HT1080 IDH1KD tx,HT1080-NT tox,KB-V1 MDR tox
O=C(NNc1c2ccccc2nc2ccccc12)c1ccc(O)cc1O,2%,-16%,i,?,?,i
N#Cc1nc(COc2ccc(-c3ccccc3)cc2)oc1NCCCN1CCOCC1,?,11µM*,?,?,?,i
CC(=O)N1c2ccc(S(=O)(=O)N3CCN(c4ccc(C)cc4C)CC3)cc2CC1C (configuration not stated),·,·,i,·,·,i
Cc1c(C(=O)O)sc2nc(-c3cccs3)cc(C(F)(F)F)c12,-17%,16%,i,0%,-9%,i
COc1ccc(N(CC(=O)NCCSC2CCCCC2)S(=O)(=O)c2ccccc2)cc1OC,10%,13%,·,0%,-1%,·
CC/C(C)=N/NC(=O)c1[nH]c2ccc(C)cc2c1-c1ccccc1,?,12µM*,i,?,?,i
COc1ccc(-c2nc3c4ccccc4n(CC(=O)N4CCN(c5ccc(F)cc5)CC4)c(=O)n3n2)cc1,·,·,i,·,·,i
Cc1ccc2oc(=O)c3cc(C(=O)N4CCN(c5ccccc5)CC4)sc3c2c1,·,·,i,·,·,i
COc1ccc([N+](=O)[O-])c(S(=O)(=O)c2ccc(Cl)cc2)n1,2.9µM*,3.7µM*,?,8.2µM*,23µM*,i
CCOC(=O)c1ccccc1NC(=O)C1CC(=O)N(C(C)(C)C)C1 (configuration not stated),-35%,1µM*,i,-2%,0%,i
CCCOc1ccc(C2C(C(=O)c3cc4ccccc4o3)=C(O)C(=O)N2c2cc(C)on2)cc1 (configuration not stated),?,19%,?,1%,-1%,i
CCOC(=O)c1c(C)[nH]c(C)c1S(=O)(=O)N1CCCC(C(=O)N2CCN(c3cccc(Cl)c3)CC2)C1 (configuration not stated),·,·,?,·,·,i
Cc1ccccc1OCCOC(=O)c1c(-c2ccccc2)noc1C,9.2µM*,?,9.2µM*,5.8µM*,7.3µM*,?
CC(C)Cn1c(N)c(C(=O)NCCN2CCOCC2)c2nc3ccccc3nc21,0%,-5%,i,3%,4%,23µM*
O=C(Nc1ccc(Br)cn1)c1cccc2ccccc12,3.3µM*,4.1µM*,i,5.8µM*,2.9µM*,1µM*
Cc1cc(C)n(-c2ncc(C#N)cn2)n1,1%,0%,?,8%,5%,i
CCCCOc1ccc(C(=O)NCC2(c3ccccc3)CCOCC2)cc1,18%,28%,i,0%,-5%,i
COc1cccc(C(=O)NCCS(=O)(=O)N2CCCC(C)C2)c1 (configuration not stated),·,·,i,6%,3%,i
COc1ccc(O)c(C(=O)c2cc(C(=O)NCCc3ccccc3)c(=O)n(CCc3ccccc3)c2)c1,1%,6%,i,1%,3%,2.1µM*
COC(=O)c1cc(C(=O)OCC(=O)NCc2cccs2)cc([N+](=O)[O-])c1,-9%,11%,i,7%,-4%,i

# From PubChem BioAssay
